Data from PubChem BioAssay AID1159580 (chemical genetic matrix, 2015).
Values joined by “and” are separate entries in the source; they are usually repeats but may differ in a detail not shown here. Identical values can stand only once. In all, about 5,500 compounds went through this assay and about 2,000 (36%) were called active. Roughly 18% stayed inconclusive and do not appear here. Cut-off read from the data, not from the text of the source: active = normalized growth mostly below about 0.91 (no sharp cut-off); inconclusive = no clear call, values can overlap the other calls; inactive = mostly above about 0.92. This is one part of the list.

Assay: chemical genetic growth profiling, strain panel (AID 1159580);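 note: tested at 20 µM; growth read once vehicle control cultures reached saturation at 30 °C; 1 = growth at the plate median or of vehicle wells; lower values mean less growth of the strain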
Settings: S. cerevisiae deletion strains, growth OD

Measured: normalized growth

CCCCCCC(C)OC(=O)COc1ccc(Cl)cc1Cl (configuration not stated)
inactive: locus YAL013W, strain DEP1, active compounds read low 0.981 | locus YAL021C, strain ccr4, active compounds read low 0.991 | locus YAL026C, strain drs2, active compounds read low 0.993 | locus YAL030W, strain snc1, active compounds read low 0.99 | locus YBL061C, strain skt5, active compounds read low 0.996 | locus YBR009C, strain hhf1, active compounds read low 0.985 | locus YBR021W, strain FUR4, active compounds read low 1 | locus YBR023C, strain chs3, active compounds read low 0.99 | locus YBR171W, strain sec66, active compounds read low 0.99 | locus YBR229C, strain ROT2, active compounds read low 0.996 | locus YBR231C, strain swc5, active compounds read low 0.984 | locus YBR279W, strain paf1, active compounds read low 0.994 | locus YCL011C, strain gbp2, active compounds read low 0.987 | locus YCL016C, strain dcc1, active compounds read low 0.988 | locus YCL029C, strain bik1, active compounds read low 1 | locus YCL061C, strain MRC1, active compounds read low 0.993 | locus YCL069W, strain vba3, active compounds read low 0.992 | locus YCR088W, strain abp1, active compounds read low 0.996 | locus YDL005C, strain med2, active compounds read low 0.996 | locus YDL035C, strain GPR1, active compounds read low 0.955 | locus YDL040C, strain nat1, active compounds read low 0.985 | locus YDL074C, strain BRE1, active compounds read low 0.968 | locus YDL101C, strain DUN1, active compounds read low 0.985 | locus YDL134C, strain PPH21, active compounds read low 1 | locus YDL185W, strain tfp1, active compounds read low 1.01 | locus YDL192W, strain arf1, active compounds read low 1 | locus YDR001C, strain nth1, active compounds read low 0.99 | locus YDR069C, strain doa4, active compounds read low 0.97 | locus YDR101C, strain arx1, active compounds read low 0.996 | locus YDR137W, strain rgp1, active compounds read low 0.987 | locus YDR150W, strain NUM1, active compounds read low 1.01 | locus YDR159W, strain sac3, active compounds read low 0.992 | locus YDR162C, strain NBP2, active compounds read low 0.939 | locus YDR195W, strain ref2 0.957 | locus YDR297W, strain sur2, active compounds read low 0.988 | locus YDR318W, strain mcm21, active compounds read low 1 | locus YDR334W, strain swr1, active compounds read low 0.988 | locus YDR335W, strain msn5, active compounds read low 0.994 | locus YDR388W, active compounds read low 1 | locus YDR392W, strain spt3, active compounds read low 0.997 | locus YDR502C, strain sam2, active compounds read low 1 | locus YEL003W, strain gim4, active compounds read low 0.988 | locus YEL037C, strain rad23, active compounds read low 0.995 | locus YEL061C, strain CIN8 (second series), active compounds read low 0.988 | locus YEL061C, strain CIN8, active compounds read low 0.986 | locus YER015W, strain faa2, active compounds read low 0.991 | locus YER016W, strain bim1, active compounds read low 0.99 | locus YER110C, active compounds read low 1 | locus YER111C, strain swi4, active compounds read low 1 | locus YER155C, strain BEM2 (second series), active compounds read low 0.989 | locus YER155C, strain BEM2, active compounds read low 0.976 | locus YER167W, strain BCK2, active compounds read low 0.986 | locus YFR010W, strain ubp6, active compounds read low 0.992 | locus YGL078C, strain dbp3, active compounds read low 0.996 | locus YGL086W, strain mad1, active compounds read low 0.997 | locus YGL167C, strain pmr1, active compounds read low 0.993 | locus YGL173C, strain kem1, active compounds read low 0.989 | locus YGL227W, strain vid30, active compounds read low 0.979 | locus YGL240W, strain doc1, active compounds read low 1 | locus YGL248W, strain PDE1, active compounds read low 0.991 | locus YGL253W, strain hxk2, active compounds read low 0.987 | locus YGR078C, strain PAC10, active compounds read low 0.988 | locus YGR135W, strain pre9, active compounds read low 1.01 | locus YGR229C, strain SMI1, active compounds read low 0.891 | locus YGR252W, strain gcn5, active compounds read low 1 | locus YHR013C, strain ard1, active compounds read low 0.988 | locus YHR027C, strain rpn1, active compounds read low 0.996 | locus YHR030C, strain SLT2, active compounds read low 0.974 and 1.03 | locus YHR079C, strain IRE1 (second series), active compounds read low 0.997 | locus YHR079C, strain IRE1, active compounds read low 1.02 | locus YHR094C, strain hxt1, active compounds read low 0.998 | locus YHR129C, strain ARP1, active compounds read low 0.977 | locus YHR142W, strain chs7, active compounds read low 0.988 | locus YHR200W, strain rpn10, active compounds read low 0.993 | locus YIL066C, strain RNR3, active compounds read low 0.963 | locus YIL073C, strain SPO22, active compounds read low 0.957 | locus YIL125W, strain kgd1, active compounds read low 0.996 | locus YIR030C, strain dcg1, active compounds read low 0.996 | locus YJL092W, strain hpr5, active compounds read low 0.994 | locus YJL095W, strain BCK1 (second series), active compounds read low 0.983 | locus YJL095W, strain BCK1, active compounds read low 0.94 and 1.03 | locus YJL115W, strain asf1, active compounds read low 0.989 | locus YJL129C, strain trk1, active compounds read low 0.953 | locus YJL134W, strain LCB3, active compounds read low 0.98 | locus YJL154C, strain vps35, active compounds read low 0.994 | locus YJL164C, strain tpk1, active compounds read low 0.969 | locus YJL166W, strain qcr8, active compounds read low 0.989 | locus YJL168C, strain set2, active compounds read low 1 | locus YJL187C, strain SWE1 (second series), active compounds read low 0.998 | locus YJL187C, strain SWE1, active compounds read low 0.992 | locus YJR043C, strain POL32, active compounds read low 0.969 | locus YJR066W, strain TOR1, active compounds read low 0.949
